Screens deposited in PubChem by several laboratories.
CCHF vOTU inh: CCHFV vOTU protease inhibition; inhibition, % at 11.5 µM; AID 651958; actives 0.55% (n = 370,000); Pep-AMC fluorescence; also: 0% = vehicle wells with enzyme and 100% = no enzyme wells
FBA Mtb inh: Mtb fructose-bisphosphate aldolase inhibition; purified M. tuberculosis FBA, fluorescence read-out; inhibition, % at 1 µM; actives 2.3% (n = 360,000); in the data active = inhibition above about 27%;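 also: 0% = vehicle and 100% = reference inhibitor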
Target sequence (P9WQA3 whole entry, looked up): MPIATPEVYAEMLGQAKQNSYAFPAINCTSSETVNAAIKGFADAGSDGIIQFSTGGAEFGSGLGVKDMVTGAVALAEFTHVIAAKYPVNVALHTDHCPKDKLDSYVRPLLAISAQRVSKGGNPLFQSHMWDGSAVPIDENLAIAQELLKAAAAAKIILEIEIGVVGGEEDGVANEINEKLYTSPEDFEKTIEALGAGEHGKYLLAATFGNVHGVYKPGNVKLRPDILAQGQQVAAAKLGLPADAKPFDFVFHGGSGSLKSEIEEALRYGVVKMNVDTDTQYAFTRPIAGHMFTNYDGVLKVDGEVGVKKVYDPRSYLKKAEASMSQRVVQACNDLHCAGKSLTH
RecA splice inh: inhibitors of M. tuberculosis RecA intein splicing; P9WHJ3; cell-free RecA intein splicing, fluorescence; inhibition, % (test concentration not listed); actives 0.75% (n = 290,000); AID 2221; in the data active = inhibition above about 30%;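 also: 0% = vehicle wells and 100% = reference inhibitor control wells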
GDH-TPI counter: GDH-TPI coupled enzyme inhibition counter-screen; inhibition, % at 4.8 µM; GDH-TPI coupled enzyme counterscreen, NADH absorbance; actives 1.2% (n = 360,000); AID 588335;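 also: 0% = DMSO wells and 100% = wells lacking the enzyme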
DUSP3 inh: blocks human VHR1 dual specificity phosphatase. P51452. recombinant VHR phosphatase, pNPP absorbance. inhibition, % at 13.3 µM. actives 0.52% (n = 290,000). AID 1654; in the data active = inhibition above about 50%
Target sequence (P51452 whole entry, looked up): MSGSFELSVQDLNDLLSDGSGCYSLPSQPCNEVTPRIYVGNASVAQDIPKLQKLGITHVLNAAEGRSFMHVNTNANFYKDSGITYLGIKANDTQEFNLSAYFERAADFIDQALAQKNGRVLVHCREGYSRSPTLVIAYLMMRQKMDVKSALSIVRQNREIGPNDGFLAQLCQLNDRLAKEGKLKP
3CLpro inhibitor: SARS-CoV 3CLpro protease inhibition. inhibition, % at 6 µM. actives 0.14% (n = 290,000). AID 1706. recombinant SARS-CoV 3CLpro, quenched FRET peptide cleavage. P0C6X7; in the data active = inhibition above about 12%
An asterisk follows results filed as active; · = no result given; + = active, no number. A selection: hits, their analogues and other compounds. The true share with any hit is near 4.7%. Rule as the data show it, unless noted: active = inhibition above about 30%; inactive = the rest.

SMILES	CCHF vOTU inh	FBA Mtb inh	RecA splice inh	GDH-TPI counter	DUSP3 inh	3CLpro inhibitor
Cc1c(CC(=O)N2C[C@H]3C[C@@H](C2)c2cccc(=O)n2C3)c(=O)oc2c(C)c(O)ccc12	-187	+	-70	11	8	1
COc1ccc(/C=C(/NC(=O)c2ccccc2)C(=O)N/N=C/c2ccc3c(c2)OCO3)cc1OC	0	-4	·	65*	11	3
Cc1nc2ccccn2c1C(=O)CSc1cccc(Cl)c1	13	-3	7	6	6	5
COc1ccc(N2C(=O)c3ccccc3NC2c2ccc(OC)c(COc3ccccn3)c2)cc1 (stereo unspecified)	-8	14	2	15	8	5
C/C(COc1ccccc1)=N\NC(=O)c1nnn(-c2nonc2N)c1CSc1ccc(C)cc1	10	4	·	10	·	·
CC1(C(=O)Nc2cccc3ccccc23)CCN1C(=O)Cc1ccc(Cl)cc1Cl (stereo unspecified)	4	0	·	10	·	·
COc1ccc([C@@H]2[C@@H](C)N(c3ccccc3)c3ccccc3C(=O)N2Cc2ccccc2)cc1	0	5	·	1	·	·
Cc1c(CCC(=O)O)c(=O)n2c([nH]c3ccccc32)c1C#N	-91	+	-9	9	28	6
COC(=O)[C@@]12C[C@@H](CC(=O)NCc3ccccc3)C(=O)N(Cc3cccc4ccccc34)C1=CCC(C)(C)C2	17	·	·	·	·	·
Cc1c(C)c2ccc(OCC(=O)N3CCC[C@@H]3C(=O)O)c(C)c2oc1=O	-35	129*	4	8	20	3
CC1(C)CC(=O)C=C(c2ccccc2F)C1=O	-2	·	·	·	·	·
COC(=O)[C@@H](Cc1ccccc1)N[C@H](/C=C/c1ccccc1)[C@@H](O)Cc1ccccc1	0	·	·	·	·	·
O=C(N/N=C/c1ccc[nH]1)c1sc2ccccc2c1Cl	-2	-4	3	38*	16	-2
Cc1cc(/C=N/NC(=O)c2cccs2)c(C)n1-c1ccccc1	-3	-3	2	33*	17	2
O=C(Nc1nccs1)c1sc2cc(Cl)ccc2c1Cl	-1	-4	-6	34*	12	1
CCc1cc(=O)oc2c3c(cc(OCC(=O)NC4CC4)c12)OC(C)(C)CC3	-155	+	·	19	12	2
CCOc1ccc2[nH]c(C)cc(=O)c2c1	-16	17	0	19	19	-1
CC1=NN(c2ccccc2)C(=O)/C1=C/c1ccc(-c2ccc(C)c(C(=O)O)c2)o1	-9	·	3	·	·	·
Cc1cc(C)cc(OC(C)C(=O)NCCCn2ccnc2)c1 (stereo unspecified)	-18	1	3	-5	-3	0
COc1ccc2cc3cc(C(=O)N4CCCCC4C)oc3nc2c1 (stereo unspecified)	-12	40*	5	49*	-4	5
O=C(c1ccco1)N(Cc1ccc([N+](=O)[O-])cc1)c1ccc(Br)cc1	2	-11	17	2	26	13*
CCOC(=O)N/N=C/c1ccc(N(CC)CC)cc1O	11	1	-1	41*	-10	-3
O=C(c1ccccc1Oc1ccccc1)N1CCC(Oc2cccnc2)CC1	-1	·	·	·	·	·
CCOC(=O)[C@@H]1CSCCS(=O)(=O)N1C(=O)[C@H](CC(C)C)NC(=O)OC(C)(C)C	5	·	·	·	·	·
Cc1ccc2nc(C3CCCCC3)c(Cc3cccc(F)c3)n2c1	3	14	·	·	·	·
SMILES	CCHF vOTU inh	FBA Mtb inh	RecA splice inh	GDH-TPI counter	DUSP3 inh	3CLpro inhibitor
C=CCc1cccc2cc(C(=O)Nc3ccc(CC(=O)O)cc3)c(=O)oc12	9	-1	0	14	52*	2
CC(/C=N/NC(=O)c1nnn(-c2nonc2N)c1C(C)C)=C\c1ccccc1	23	3	6	33*	7	5
COc1ccc(Nc2ccc(Nc3ccc(OC)cc3)nn2)cc1	-15	-1	-2	10	-9	0
CCOC(=O)c1sc(N(Cc2ccccc2)C(=O)CSc2ncn[nH]2)nc1C	6	3	6	10	15	7
O=[N+]([O-])/C(C(=C(Cl)Cl)N1CCN(Cc2ccccc2)CC1)=C1\NCCN1Cc1ccc(Cl)nc1	15	0	13	9	24	-2
Cn1c(COc2ccccc2)nnc1SCC(=O)Nc1ccccc1-c1ccccc1	-2	·	·	·	·	·
COc1ccc(/C=N\N=C2/SC(CC(=O)O)C(=O)N2c2ccc(O)cc2)cc1OC (stereo unspecified)	9	0	-1	44*	16	2
CC1OC(Oc2ccc3ccc(=O)oc3c2-c2c(O)ccc3cc(Oc4ccc5ccc(=O)oc5c4)c(=O)oc23)C(O)C(O)C1O (stereo unspecified)	2	3	-63	45*	-11	2
COc1ccc(Cl)cc1NC(=O)CSc1nnc(C2CC2)n1N	-8	-1	·	-1	·	·
COc1cccc(C2/C(=C(\O)c3ccc4c(c3)OCCO4)C(=O)C(=O)N2Cc2cccnc2)c1 (stereo unspecified)	4	5	-1	32*	40	0
C/C(=C\COc1cc(=O)[nH]c2ccccc12)CCC(O)C(C)(C)O (stereo unspecified)	0	3	-1	-5	-2	6
CC(=O)C1=C(O)C(=O)N(Cc2ccccc2)C1c1cccs1 (stereo unspecified)	-1	1	1	31*	3	-2
CNC(=O)c1cc2ccc(OC)cc2oc1=O	-222	+	-2	30	-2	2
O=C(CSCc1cc(=O)n2ccsc2n1)Nc1ccc(F)cc1	-1	-2	-3	-1	14	-2
COc1ccc(Cn2nnnc2C(c2cc3cc(C)ccc3[nH]c2=O)N2CCN(C)CC2)cc1 (stereo unspecified)	-2	8	-2	4	-5	4
CCCN(CCC)C(=O)C(CCC(=O)O)NC(=O)c1ccccc1 (stereo unspecified)	2	-1	-1	-13	-11	-5
Cc1ccc(NC(=O)c2ccccc2O)cc1	-3	5	2	8	54*	-4
CCOC(=O)C(=CNc1ccccc1N1CCOCC1)C(=O)OCC	9	-1	1	50*	2	2
CCOC(=O)C(/C=C(\C#N)C(=O)OCC)=C(/N)N1CCN(c2ccc(OC)cc2)CC1	24	-1	1	57*	14	4
COCCNC(=O)/C(C#N)=C/c1ccc(OC(=O)c2cccs2)c(OC)c1	-6	1	26	16	22	5
Cc1c(C=O)c2ccccn2c1C(=O)c1ccc(F)cc1	10	-2	0	33*	·	-2
CCOP(=O)(OCC)/C(C#N)=C/c1cc(OC)ccc1OC	-10	7	-1	4	52*	0
